Screening data: PubChem, several laboratories
Sampled rows, rich in hits. Any-hit rate of the full collection: about 5.2%.
A3A deaminase: inhibitors of human APOBEC3A DNA deaminase; P31941; recombinant A3A, FAM/TAMRA ssDNA deamination fluorescence; inhibition, % at 20 µM; 330,000 compounds, 0.41% hits;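 active means at least 40% inhibition at 20 µM here, with at most 30% in a related deaminase screen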;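 further: plate controls were A3A with DMSO for no effect and wells lacking A3A enzyme for full effect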
Target sequence (P31941 whole entry, looked up): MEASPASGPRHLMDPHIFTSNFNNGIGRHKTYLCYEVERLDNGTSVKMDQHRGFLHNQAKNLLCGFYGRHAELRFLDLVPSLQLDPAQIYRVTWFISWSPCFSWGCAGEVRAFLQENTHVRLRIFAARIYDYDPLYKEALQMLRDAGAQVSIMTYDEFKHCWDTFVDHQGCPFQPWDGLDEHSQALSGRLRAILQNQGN
ALR H2O2 inh: inhibitors of human sulfhydryl oxidase ALR; AID 485317; inhibition, % (no concentration beside the values); P55789; 290,000 compounds, 3.8% hits; purified ALR, DTT oxidation, H2O2 HRP-luminol luminescence;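 active means mean replicate inhibition above about 79%, with every replicate also reaching it, limit read from the data; inconclusive means only one of the two criteria met; inactive means mean below limit and not every replicate reaching it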
Target sequence (P55789 whole entry, looked up): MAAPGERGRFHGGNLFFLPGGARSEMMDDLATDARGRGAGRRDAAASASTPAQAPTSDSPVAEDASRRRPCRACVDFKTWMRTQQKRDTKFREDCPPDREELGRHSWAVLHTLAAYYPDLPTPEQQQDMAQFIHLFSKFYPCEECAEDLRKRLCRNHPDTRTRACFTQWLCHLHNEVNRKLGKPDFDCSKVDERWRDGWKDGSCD
Yeast superoxide: yeast age-related superoxide inhibition as caloric restriction mimetic. S. cerevisiae aged cells, superoxide DHE fluorescence; active compounds read low. superoxide response (% of plate mean), % at 10 µM. 330,000 compounds, 0.18% hits;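 active means superoxide response under a set limit, about three screen SD below normal, cut at about 65% in these data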;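 further: yeast aged for seven days with compound at 30 °C before DHE staining; 100% = average MFI of all compound-treated wells on the plate with controls excluded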
A3G deaminase: APOBEC3G (human) deaminase inhibition | Q9HC16 | recombinant A3G, ssDNA deamination FAM/TAMRA fluorescence | inhibition, % at 20 µM | 330,000 compounds, 0.28% hits;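 active means inhibition of at least 40% at 20 µM, with no more than 30% in the related APOBEC3A deaminase screen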;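 further: plate controls were DMSO wells with A3G for no effect and wells lacking A3G enzyme for full effect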
PfM18AAP inh: blocks P. falciparum M18 aspartyl aminopeptidase; AID 1822; 290,000 compounds, 1.2% hits; inhibition, % at 7.35 µM; recombinant PfM18AAP, H-Glu-NHMec fluorogenic cleavage;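 active means inhibition above the campaign mean inhibition over all tested compounds plus 3 SD, cut at about 28% in these data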;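 further: 0% = plate median of test compound wells and 100% = 2 mM ZnCl2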
CendR NRP1 mod: NRP-1/CendR interaction modulation | FAM-RPARPAR peptide binding to NRP-1, fluorescence polarization | inhibition, % at 25 µM | 360,000 compounds, 0.85% hits | AID 602438;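 active means inhibition or corrected inhibition above about 18%, plus a signal ratio from 0.5 to 1.5, limit read from the data, passing the limit was not always enough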
The depositor's hits bear a star; u = inconclusive; x = no result given.

SMILES | A3A deaminase | ALR H2O2 inh | Yeast superoxide | A3G deaminase | PfM18AAP inh | CendR NRP1 mod
O=c1cc(-c2ccc(O)c(O)c2)oc2cc(O)cc(O)c12 | -2 | u | 96 | -5 | x | -68
COc1ccc(S(=O)(=O)NC2(C(F)(F)F)NC(=O)N(CCc3ccccc3)C2=O)cc1 (stereo not given) | -1 | -2 | 87 | 1 | 3 | 4
CCNC(=O)COc1ccc(S(=O)(=O)Nc2ccccc2)cc1 | -1 | -7 | 98 | -2 | -2 | -7
CCOCCc1nn2c(=O)cc(CSCC(=O)Nc3ccccc3)nc2s1 | 1 | 99* | 80 | 3 | -3 | 6
COc1cc(/C=C2/C(=N)N3N=C(CC(=O)N4CCOCC4)SC3=NC2=O)ccc1OC(C)c1ccccc1 (stereo not given) | -2 | 12 | 100 | 0 | -10 | -59
CC[C@@H](C)[C@@H](C(=O)N1CCN(C(=O)OC(C)(C)C)CC1)n1cc(CCCN=C(NC(=O)OC(C)(C)C)NC(=O)OC(C)(C)C)nn1 | 0 | -11 | x | 1 | 3 | 26*
COc1ccc(N2C(=O)NC(=O)C2=O)cc1 | 1 | 1 | 115 | -6 | -5 | 17
C=CCn1c(N)c(C(=O)NCc2ccco2)sc1=S | -1 | 98* | 98 | -4 | 11 | -14
CCCCN(CCCC)c1nc(-c2ccncc2)nc2ccccc12 | -1 | x | 65* | -4 | -9 | -4
CCOc1ccc(/C=N/NC(=O)NC23CC4CC(CC(C4)C2)C3)cc1O | -3 | 99* | 101 | -9 | 6 | 11
CCSC1=NSC2=NC(=O)/C(=C\c3coc4ccccc4c3=O)C(=N)N12 | x | 98* | 121 | x | 7 | 124
COc1ccc([N+](=O)[O-])cc1-c1[nH]c(-c2ccc(C(=O)O)cc2)nc1-c1ccccc1 | -4 | 98* | 99 | -10 | -1 | -4
CC(=O)Nc1ccc(NCc2ccc(C)s2)cc1 | -8 | 96* | 95 | 0 | 0 | 5
Cc1ccc(C)c(OCC(=O)Nc2cccc(C(=O)O)c2)c1C | 0 | 49 | 103 | -4 | 9 | -8
COc1ccc(/C=C2/C(=O)N(c3ccccc3)N=C2C)cc1 | 3 | -10 | 79 | 0 | x | -9
S=c1[nH]ncn1NCc1ccc(Cl)cc1Cl | 1 | 89* | 101 | 31 | 26 | -4
Cc1ccc(NC2CCCN(C(=O)CCN3CCOCC3)C2)cc1C (stereo not given) | -6 | 99* | 95 | 1 | 7 | 23
O=C(CSc1nc2[nH]c(=O)cc(O)c2s1)Nc1cccc(Br)c1 | 0 | 99* | 70 | -4 | x | -12
COc1cc(N/N=C(\C)c2ccc(N)cc2)nc(-c2ccccc2)n1 | -3 | 98* | 107 | -9 | 6 | 19
CC(C)C(=O)NC(c1ccco1)c1c(O)ccc2ccccc12 (stereo not given) | 3 | 39 | 110 | -5 | -31 | 8
Cc1cc(=O)[nH]c(N/N=C/c2ccc(F)cc2)n1 | -1 | 15 | 92 | -7 | 9 | -9
O=C(CSC1=NCCS1)Nc1ccc2ccccc2c1 | 0 | 99* | 77 | -4 | 1 | 2
CC(=O)NNc1cccc(Cl)n1 | 3 | -2 | 99 | -5 | 0 | -10
CCSc1ccc(-c2ccc(C)cc2)nn1 | x | x | x | x | -2 | 5
COc1ccc(C2SCC(=O)N2c2ccc(OC)cc2)cc1 (stereo not given) | -4 | 41 | 101 | -7 | 2 | 7
SMILES | A3A deaminase | ALR H2O2 inh | Yeast superoxide | A3G deaminase | PfM18AAP inh | CendR NRP1 mod
COc1ccccc1C(=O)NNc1ncc(C)s1 | -9 | x | 106 | -7 | 31* | 9
COc1cc(OC)nc(NC(=O)CN2CCN(c3ccc(F)cc3)CC2)n1 | 3 | 98* | 86 | -4 | 0 | 0
Cc1ccccc1C(=O)Nc1ccccc1NC(=O)c1ccccc1Br | -5 | -4 | 132 | -10 | 5 | 10
CCS(=O)(=O)Nc1ccc(C(=O)CC2(O)C(=O)Nc3ccc(Br)cc32)cc1 (stereo not given) | -3 | -5 | 111 | -4 | -4 | -4
COC(=O)CCCC1=CC2=CC(=O)C(C)(OC(=O)c3cccs3)C(=O)C2=CN1CCCCO (stereo not given) | -2 | x | 99 | -12 | x | 40*
CCOc1ccc2nc(NC(=O)CSC3=NCCS3)sc2c1 | -13 | 99* | 102 | -4 | 1 | 12
Cc1ccc(C(=O)Nc2ccc(N3CCOCC3)nc2)cc1 | 0 | -21 | 89 | -4 | 3 | -1
CC(C)CCN(CCC(C)C)CC(O)Cn1c2ccccc2c(=O)c2ccccc21 (stereo not given) | 0 | -7 | 106 | -10 | -1 | -3
C(=N\Nc1ccccn1)/c1ccc2c(c1)OCCO2 | 0 | 98* | 107 | -6 | 1 | 4
COc1ccc(-c2ccc(CCC(=O)O)n2NC(=O)c2ccc(O)cc2)cc1 | -4 | 98* | 141 | -11 | 7 | -11
Cc1nc2ccccn2c1C(=O)/C=C/c1cccc([N+](=O)[O-])c1 | 6 | 54 | 100 | 2 | -10 | -5
Cc1ccc(S(=O)(=O)N2CCOCC2)cc1NC(=O)CSc1nc2ccccc2c(=O)n1Cc1ccccc1 | -2 | -7 | 109 | -10 | 6 | -3
CN1CCN(C(=O)c2ccc3c(=O)n4c(nc3c2)CCCCC4)CC1 | 0 | 0 | 100 | -8 | -5 | -1
C=C1CCN([C@@H](CC(C)C)C(=O)NCc2ccc(Cl)c(Cl)c2)S(=O)(=O)c2ccccc21 | -3 | -5 | 99 | -11 | x | 32*
O=C1NC(=S)N/C1=C/c1cccc([N+](=O)[O-])c1 | 1 | 1 | 88 | -3 | -7 | 3
COc1ccc(NC(NC(=O)c2ccc(OC)cc2)C(Cl)(Cl)Cl)cc1 (stereo not given) | -3 | 98* | 99 | -6 | 1 | 5
COc1ccc2c(C)cc(Sc3nnnn3-c3ccccc3)nc2c1 | 0 | 55 | 98 | -6 | -2 | -17
O=C(Nc1ccccc1N1CCCCC1)c1ccco1 | -3 | 97* | 107 | -3 | 2 | 0
CN1C(=O)/C(=C/c2cccc([N+](=O)[O-])c2)C(=O)N1c1ccccc1 | -6 | 98* | 90 | 8 | 21 | -12
Cc1ccc(-c2nnc(Nc3ccc(CC(N)=O)cc3)c3ccccc23)cc1S(=O)(=O)NCCO | -6 | 0 | 91 | -7 | 8 | 7
CN(c1ccc(OCC(=O)OCC(=O)Nc2ccc([N+](=O)[O-])cc2)cc1)S(=O)(=O)c1cccs1 | x | x | x | x | x | 32*
Cc1cc2nc(-c3ccc(SCC(=O)N4CCN(C(=O)c5ccco5)CC4)nc3)[nH]c2cc1C | 3 | 99* | 103 | -6 | 1 | -3
CCn1c(SCC(=O)Nc2ccc(N(C)C)cc2)nnc1C1CC1 | -3 | 99* | 108 | -7 | 11 | 3
CCc1c(O)nc(SCC(=O)Nc2ccccc2OC)[nH]c1=O | -1 | 99* | 85 | -3 | 2 | 1
COc1ccc(CNC(=O)C2CSC(c3ccc(OC)cc3)N2C(C)=O)cc1 (stereo not given) | -2 | 85* | 96 | -6 | 7 | 4
COc1ccc(OC)c(NC(=O)C(=O)N/N=C/c2ccccc2[N+](=O)[O-])c1 | -1 | -19 | 111 | 6 | -4 | -4
